# According to PubChem BioAssay AID1454 (National Center for Advancing Translational Sciences (NCATS), 2008):
# Hit rate of the full screen: of about 130,000 compounds, about 550 (0.42%) were called active. Not shown: some 4% with an inconclusive outcome. The full list was thinned out, with actives kept by preference. A number with no mark means an inactive call. The call rests on the fitted dose curve; in most records, active means well fitted inhibition curve with a large enough effect; inconclusive means small, poorly fitted or top-dose-only effect, or effect the other way; inactive means flat fitted curve, though single readings scatter.
# Assay: qHTS Assay for Inhibitors of the ERK Signaling Pathway using a Homogeneous Screening Assay; Stimulation with EGF; further: nearly all actives have a fitted effect of over 55% in size
# Details: HEK293-V1b, EGF-stimulated phospho-ERK AlphaScreen; series mostly up to 11.5 µM; activity change, negative = inhibition: at the top concentration
# Text: NIH Chemical Genomics Center [NCGC]
# NIH Molecular Libraries Screening Centers Network [MLSCN]
# Assay Submitter (PI): Dr. Wei Zheng, NCGC/NIH
# The Ras/extracellular-signal-regulated kinase (ERK) mitogen activated protein (MAP) kinase signaling pathway (ERK1/2 cascade) plays a key role in transmitting signals from the cell surface to the nucleus (Nishida and Gotoh 1993; Chang and Karin, 2001). The cascade is initiated by the small G-protein Ras, which recruits Raf from the cytosol, where activation occurs. Alternatively, this pathway can be activated by elevating intracellular cAMP, or by activation of a receptor tyrosine kinase as epidermal growth factor receptor.
# Activation of the ERK pathway is essential in increased cell division and cell survival. Sustained and constitutive activation of the ERK pathway, however, has been linked to uncontrolled cell proliferation, increased cell survival, and tumor progression. Thus, the ERK has been as an attractive target for cancer chemotherapy in the past few years (Sebolt-Leopold and Herrera, 2004). Given its physiological and pathological importance, assessment of ERK phosphorylation has been broadly performed in both basic research and drug discovery. Most assays for the measurement of ERK phosphorylation use the antibody-based detection methods, such as western blot and ELISA. These assays require multiple reagent additions with cell wash steps and are not suitable for high throughout screening.
# The current cell-based ERK phosphorylation assay was performed using AlphaScreen platform. AlphaScreen is a two bead-based proximity-dependent chemical energy transfer luminescent assay platform. The assay reagents (ERK SureFire(TM) kit) were supplied from TGR BioSciences (Australia). In the presence of specific antibodies, phosphorylated ERK will bring "donor" and "acceptor" beads to a proximity range (<200 nm), and subsequently lead a chemical luminescent reaction upon exciting donor beads with 680 nm laser. To exclude the assay-related false positives, we used a biotinylated rabbit IgG to perform counter-screen. The biotinylated antibody mimics the phosphorylated ERK1/2 for bringing streptavidin coated beads and protein-A coated beads to a proximity range for the AlphaScreen detection.
# NCGC Assay Protocol Summary:
# HEK293 cells stably expressing type-1 vasopressin receptor (V1b) were maintained in DMEM medium (Invitrogen, Carlsbad, CA) at 37C under a humidified atmosphere containing 5% CO2 and 95% air. The medium contained 10% FBS, 2 mM L-glutamine, non-essential amino acid, pyruvate and 50 U/ml penicillin and 50 ug/ml streptomycin (Invitrogen). The aliquots of frozen cells were stored at -135C and used for the compound screening. All compounds were screened as titrations from 0.6 nM to 46 uM final concentration. Epidermal growth factor (EGF) was used to stimulate the ERK phosphorylation pathway. The ERK phosphorylation in cells was determined using an AlphaScreen assay kit provided by […]. Data were normalized to the controls for basal activity (DMSO only) and 100% activation (25 nM EGF). AC50 values were determined from concentration-response data modeled with the standard Hill equation.
# (1) Seed 4 ul/well of resuspended frozen HEK293 cells containing 2000 cells in white 1536-well plates for overnight with 1% FBS at 37C under a humidified atmosphere containing 5% CO2 and 95% air.
# (2) Add 23 nL compounds in DMSO solution. The final titration was 0.6 nM to 46 uM.
# (3) Incubate at 37C for 30 min.
# (4) Dispense 0.5uL EGF (25 nM in final)
# (5) Incubate at 37C for 5 min.
# (6) Dispense 0.5uL of 1:2 diluted 5x lysis buffer.
# (7) Incubate at 37C for 10 min.
# (8) Dispense 1.5uL of mixture of activation buffer and reaction buffer with AlphaScreen beads (streptavidin donor beads and protein-A acceptor beads, 10 ng/well for each).
# (9) Incubate at room temperature for 5 hr.
# (10) Detect the assay plate in an EnVision plate reader (PerkinElmer) using the AlphaScreen detection mode.
# […]
# Potency means the concentration at half of the fitted maximal effect.
SMILES,"activity change, negative = inhibition",Potency
CCC/C(C)=N\Nc1nc2c(c(=O)n(C)c(=O)n2C)n1C,2.86% [at 57.5 µM],
O=C(N/N=C1\CCSC1)c1cc(Cl)ccc1O,1.16%,
CC(=O)c1cccc(NC(=O)[C@@H](NC(N)=O)C(C)C)c1,-0.0389%,
CN1CCN(/N=C2/C(=O)Nc3ccc([N+](=O)[O-])cc32)CC1,-4.33%,
O=[N+]([O-])c1ccc2c(c1)C(N1CCOCC1)/C(=C/C1(O)CCCCC1)O2 (configuration not stated),-3.12%,
CC(C)(C)c1cc(P(=O)(c2ccccc2)c2ccccc2)ccc1O,8.91% [at 57.5 µM],
O=C(NNC(=O)c1ccc(Cl)cc1Cl)c1cccs1,4.42%,
Cc1cccc(N2CCN(Cc3nc(C4CC4)no3)CC2)n1,2.16% [at 57.5 µM],
Nc1nnc(SCn2nnc3ccccc3c2=O)s1,-7.57%,
NCCCCCC(=O)N/N=C/c1ccc2nccnc2c1,-2.5% [at 57.5 µM],
O=C(NCc1csc(-c2cccs2)n1)C1CC1,3.28% [at 57.5 µM],
CCn1c(SCc2cc(=O)n3ccsc3n2)nc2ccccc21,1.03%,
O=C(/C=C/c1ccc(Cl)c([N+](=O)[O-])c1)c1ccc(O)cc1,2.12% [at 57.5 µM],
CN(Cc1nc(-c2cnccn2)no1)Cc1n[nH]c2c1CCCCC2,3.06% [at 57.5 µM],
O=C(COC(=O)c1ccc(S(=O)(=O)Nc2ccccc2)cc1)NCC1CCCO1 (configuration not stated),12.7% [at 57.5 µM],
COc1ccc(NC(=S)NCCN2CCC(C)CC2)cc1,23.5%,
CC1(C)CC(N(Cc2ccccc2)C(=O)Cc2ccccc2)CCO1 (configuration not stated),9.74%,
O=C(NNC(=O)c1ccccc1[N+](=O)[O-])Nc1ccccc1C(F)(F)F,-11%,
CCN(CC)CCNC(=O)c1ccc(NS(=O)(=O)c2ccc3c(c2)OCCO3)cc1,-2.24%,
O=C(NNC(=O)c1cnccc1C(F)(F)F)c1ccc(Cl)cc1,-8.71% [at 57.5 µM],
COc1ccc(-n2cnnc2SCC(=O)Nc2cccc([N+](=O)[O-])c2)cc1,4.62%,
O=C(/C=C/c1ccccc1)Oc1coc(CSc2ncccn2)cc1=O,2.15%,
Cn1nc(C(F)(F)F)cc1-c1ccc(/C=C(\C#N)C(=O)c2cccc(C(F)(F)F)c2)s1,-4.59% [at 57.5 µM],
CCOC(=O)c1ccccc1NS(=O)(=O)c1ccc(OC)cc1,12.6%,

SMILES,"activity change, negative = inhibition",Potency
CC(=O)Nc1ccc(-c2csc(NC=C3C(=O)OC(C)(C)OC3=O)n2)cc1,-2.25%,
NS(=O)(=O)c1cccc(NC(=O)CSc2nc3ccccc3n2-c2ccccc2)c1,-7.08%,
CCNC(=O)c1ccc(OCC(=O)Nc2ccc(F)cc2)c(OC)c1,-6.79% [at 57.5 µM],
Cc1ccc(S(=O)(=O)N2CCN(C(=O)c3cccs3)CC2)cc1,-8.75%,
Oc1oc(-c2ccccc2Br)nc1/C=N/c1ccccn1,11%,
CCCC(=O)Nc1nnc(-c2ccccc2)o1,-5.39% [at 57.5 µM],
CSc1ccc(CN(C)CC(=O)NCc2ccc(F)cc2)cc1,-3.97%,
COc1ccc(N2CCN(C(=O)/C(C#N)=C/c3ccccc3)CC2)cc1,8.33%,
Cc1nn(-c2ccccc2)c(C)c1/C=C/C(=O)OC(C)C(N)=O (configuration not stated),-1.64%,
N#C/C(=C/c1ccc(-c2ccccc2[N+](=O)[O-])o1)C(=O)NCCN1CCCCC1,-4.68% [at 57.5 µM],
CCNC(=O)CC1C(=O)N(c2ccc(F)cc2)C(=O)N1Cc1cccs1 (configuration not stated),-4.27%,
COc1ccc(NC(=S)NCCNC(C)=O)cc1,-28.6%,
O=C(CSc1nc2ccccc2s1)Nc1ccc(C(=O)O)cc1,8.22% [at 57.5 µM],
O=C(NCC(=O)N(CC1CCCO1)C(C(=O)NC1CCCCC1)c1ccccc1)c1ccco1 (configuration not stated),-4.65%,
COc1ccc(NC(=O)N2CCC(Cc3ccccc3)CC2)cc1,-15.1%,
CCN(CC)CCn1cnc2c1c(=O)n(CCOC(=O)c1cc(OC)c(OC)c(OC)c1)c(=O)n2C,10.5% [at 57.5 µM],
COc1ccc(N2CCC(CNC(=S)Nc3c(C)cccc3C)C2)cc1 (configuration not stated),,12.6 µM (active)
N#C/C(=C\c1ccccc1C(F)(F)F)C(=O)Nc1ccccc1F,-4.8%,
COc1ccc2nc(Nc3nc(-c4cc5ccccc5oc4=O)cs3)sc2c1,2.77%,
O=C(CSc1nnnn1-c1ccc(O)cc1)c1ccc(F)cc1,-7.72% [at 57.5 µM],
CC1(C)CC(=O)C(CC(=O)N2CCC(Cc3ccccc3)CC2)C(=O)C1,1.38%,
CCOC(=O)N1CCN(CC(=O)Nc2ccc(F)cc2)CC1,11.2%,
Cc1nn(-c2ccccc2)c(Cl)c1/C=C/C(=O)c1ccc(O)cc1,,15.8 µM (active)
Cc1ccc(/C=N/NC(=S)Nc2cccc(S(=O)(=O)N(C)C)c2)o1,7.91% [at 57.5 µM],

SMILES,"activity change, negative = inhibition",Potency
O=C(CN1CCCCC1)Nc1ccccc1Cl,-9.35%,
N#C/C(=C\C1=C(N2CCOCC2)C(=C\c2ccccc2)/CC1)C(=O)Nc1ccccc1F,,7.08 µM (active)
O=C(CN1CCN(c2ccc(Cl)cc2)CC1)NCc1cccs1,-13.5%,
O=C(O)c1ccc(/C=N/Nc2nc(N3CCCCC3)nc(N3CCCCC3)n2)cc1,-5.89% [at 57.5 µM],
CCNC(=O)COc1cc(C)c(Br)c(C)c1,-13.4%,
O=C(NCCc1ccccn1)c1cccnc1Oc1ccc(Cl)cc1,0.556% [at 57.5 µM],
CN(C)c1cc2c(Nc3ccc4c(cnn4Cc4ccccc4)c3)ncnc2cn1,,2.82 µM (active)
CC1CCc2c(nc3ncnn3c2Nc2ccc(OC(F)(F)F)cc2)C1 (configuration not stated),-15.3%,
COc1cc2nc(Cl)nc(NCCO)c2cc1OC,1.73% [at 57.5 µM],
COC(=O)c1ccccc1NC(=S)NC(=O)c1ccccc1F,-0.514%,
NC(=O)COc1ccc(NC(=O)c2ccccc2-c2ccccc2)cc1,-15.3%,
Cc1nc(S(=O)(=O)c2ccc(Br)cc2)nc2c1CCC2,4.23%,
COc1ccc(C(=O)N/N=C2\CCS(=O)(=O)c3ccc(F)cc32)cc1OC,-0.3% [at 57.5 µM],
CCNc1nc(-c2cc3ccccc3o2)cs1,-4.57%,
COc1cc(OC)cc(-c2nnc(SCC(=O)Nc3ccc(C(=O)O)cc3)s2)c1,-1.87%,
COCCN(CCOC)C(=S)Nc1ccccc1Cl,24.8%,
Cc1[nH]n(C)c(=O)c1N=Nc1ccc(S(C)(=O)=O)cc1,-9.46% [at 57.5 µM],
O=C(CCCNS(=O)(=O)c1cccc2nsnc12)NCCN1CCN(c2ccccc2F)CC1,-6.43%,
O=C(NCCc1csc(-c2ccccc2)n1)c1ccccc1F,5.73% [at 57.5 µM],
COc1ccc(NC(=S)NCC2CCN(c3ccc(OC)cc3)C2)cc1 (configuration not stated),,25.1 µM (active)
CCN(CC)S(=O)(=O)c1ccc(OC(C)C)c(N)c1,2.99%,
Fc1ccc(-c2csc(-c3ccc(C4SCCS4)cc3)n2)cc1F,-5.85% [at 57.5 µM],
CC1CCCCC1NC(=O)CO/N=C/c1ccc(OC(F)F)cc1 (configuration not stated),-9.33%,
CN(C)S(=O)(=O)c1ccc(Cl)c(NC(=O)COC(=O)CC(NC(N)=O)c2ccc(Cl)cc2)c1 (configuration not stated),9.73% [at 57.5 µM],
